The text below walks through data of PubChem BioAssay.

Each structure is given as a SMILES string.

The test system of this assay is XIP peptide (Xip251-270). The assay can be described thus: small-molecule binders of XIP peptide, primary screen, biochemical, small-molecule microarray, fluorescence 635/667 nm, 0.5 µg/mL protein (AID 1183). As to conditions: small-molecule microarray binding, fluorescence 635 nm; higher = more signal.
Turning to `C[C@@H](c1ccccc1)N1C(=O)[C@H]2[C@H]3[C@H](O)[C@H](O)CC(=NO[C@@H]4O[C@H](CO)[C@@H](O)[C@H](O)[C@H]4O)[C@@H]3CC[C@H]2C1=O`, the composite z-score was determined as 0.438. For `Cn1c(=O)n2n(c1=O)[C@H]1[C@H](O)[C@@H]3O[C@@H]3C(=NOCc3ccccc3)[C@H]1CC2`, the composite z-score was determined as 0.382. For the compound `COC(=O)CC=C[C@@H](C)[C@@H](C=NO[C@@H]1O[C@H](COC(C)=O)[C@@H](OC(C)=O)[C@H](OC(C)=O)[C@H]1OC(C)=O)OC`, the composite z-score is -0.17. Turning to `CCN1C(=O)[C@H]2[C@H]3[C@H](O)[C@H](O)CC(=NOC[C@H]4O[C@H](c5ccccc5)C=C[C@@H]4Oc4ccc(OC)cc4)[C@@H]3CC[C@H]2C1=O`, the composite z-score was 0.704. In the case of `COC(=O)CC=C[C@@H](C)[C@@H](C=NOCC[C@@H]1C=C[C@H](OC(C)=O)[C@@H](COC(C)=O)O1)NS(=O)(=O)c1ccc(C)cc1` it was 0.303; in that of `CC(C)CON=C1C[C@@H](O)[C@@H](O)[C@@H]2[C@@H]3C(=O)N(C4CCCCC4)C(=O)[C@@H]3CC[C@H]12`, 0.793. In the case of `CCOC(=O)[C@H](Cc1ccccc1)NC(=O)CCC1CC(OC(=O)NCCc2ccc(F)cc2)CC2(CCCC(COC(=O)NCCc3ccccc3OC)O2)O1` (stereo partly drawn) it was 0.525. In the case of `CC(C)CON=C1C[C@@H](O)[C@@H](O)[C@@H]2[C@@H]3C(=O)N(c4cccc(Oc5ccccc5)c4)C(=O)[C@@H]3CC[C@@H]12` it was 0.536. `CC(C)CON=C1C[C@@H](O)[C@@H](O)[C@@H]2[C@@H]3C(=O)N(C(C)(C)C)C(=O)[C@@H]3CC[C@H]12`: the composite z-score was 0.494. In the case of `COc1ccc(O[C@@H]2[C@H](O)CO[C@H]2C=Cc2ccccc2)cc1` it was -0.0143. Take `O=C(NN=C1C[C@@H](O)[C@@H](O)[C@@H]2[C@@H]3C(=O)N(Cc4ccccc4)C(=O)[C@@H]3CC[C@@H]12)OCc1ccccc1`: the composite z-score is -0.36. As for `CCC(=O)[C@@]1(O)C(=O)N2C(=C3C(=O)OCC[C@@H]31)N(Cc1ccccc1)C(C)=C(C(=O)OC)[C@H]2c1ccccc1`, the figure is 0.177; as for `CO[C@H]1COC(=O)CCC[C@@H](C)[C@H](OC)COC(=O)[C@@H]2CCCN2C(=O)CC=C[C@@H]1C`, 0.497; as for `CCCNC(=O)OC[C@H]1O[C@H](CCON=C(C)CCN2CCCc3nc(C)c(C)cc32)C=C[C@@H]1Oc1ccc(OC)cc1`, 0.527. As for `COc1ccc(COC(=O)NN=C2C[C@@H](O)[C@@H](O)[C@@H]3[C@@H]4C(=O)N(C5CCCCC5)C(=O)[C@@H]4CC[C@H]23)cc1`, the figure is -1.02.

For the compound `CC(C)CON=C1C[C@@H](O)[C@@H](O)[C@@H]2[C@@H]3C(=O)N(Cc4ccc5c(c4)OCO5)C(=O)[C@@H]3CC[C@H]12`, the composite z-score is 0.202. Turning to `CON=CC[C@@H]1C=C[C@H](OC(C)=O)[C@@H](COC(C)=O)O1`, the composite z-score worked out at 0.763. In the case of `CO[C@H]1COC(=O)CC=C[C@H](C)[C@@H](OC)COC(=O)[C@@H](C)NC(=O)CC=C[C@@H]1C` it was 0.54; in that of `CC(=O)OC[C@H]1O[C@H](CC=NO[C@H](C)c2cn([C@H](CO)Cc3ccccc3)nn2)C=C[C@@H]1OC(C)=O`, 0.289; in that of `CC(C)=CCCC(C)=CCON=C1C[C@@H](O)[C@@H](O)[C@@H]2[C@@H]3C(=O)N(c4ccc(F)cc4F)C(=O)[C@@H]3CC[C@@H]12`, 0.542. As to `COC(=O)CC=C[C@H](C)[C@@H](OCc1cccc(Br)c1)[C@@H](C)[C@H](OC)C1CCCCC1`, the composite z-score was 0.768.

As to `COC(=O)[C@H](C)NC(=O)CCC1CC(OC(=O)NCc2cccc3ccccc23)CC2(CCCC(COC(=O)NCC(c3ccccc3)c3ccccc3)O2)O1` (stereo partly drawn), the composite z-score was 0.583. In the case of `C#CCCCON=C1C[C@@H](O)[C@@H](O)[C@@H]2[C@@H]3C(=O)N(Cc4ccccc4)C(=O)[C@@H]3CC[C@@H]12` it was -0.148. In the case of `COC(=O)[C@H](C)NC(=O)CCC1CC(OC(=O)NCCc2ccc(F)cc2)CC2(CCCC(COC(=O)NCc3cccc(C(F)(F)F)c3)O2)O1` (stereo partly drawn) it was 0.517; in that of `CCc1cc2c(nc1CC)CCN(CCC(C)=NO[C@H](C)c1cn([C@H](CO)Cc3ccccc3)nn1)C2`, 0.284; in that of `Cc1cc2c(nc1C)CCCN2CC(O)CN1CCCc2nc(C)c(C)cc21`, -0.134. For the compound `CO[C@@H]1COC(=O)[C@H](CCSC)NC(=O)CC=C[C@@H](C)COC(=O)CCC[C@H]1C`, the composite z-score worked out at 0.929. In the case of `O=C1[C@H]2[C@H]3[C@H](O)[C@H](O)CC(=NOCc4ccccc4)[C@@H]3CC[C@H]2C(=O)N1Cc1ccc2c(c1)OCO2` it was 0.2.
